# Results filed as inconclusive are left out. Entries that show only a call come without a potency. The source made the active and inactive calls. Calls follow the shape of the dose curve; as a rule, active = well fitted cell-killing curve with a large enough effect in the repeat runs; inconclusive = weak or mixed curves, or effect the other way; inactive = flat fitted curve, though single readings scatter.
# Test: qHTS assay to identify small molecule antagonists of the retinoid acid receptor (RAR) signaling pathway - cell viability counter screen (AID 1159551); also: nearly all actives have a fitted effect of over 35% in size
# Conditions: C3RL4 cells viability, ATP luminescence (CellTiter-Glo), 6 h; series mostly up to 92.4 µM
# Excerpt: U.S. Tox21 Program National Center for Advancing Translational Sciences [NCATS] NIH Chemical Genomics Center [NCGC] U.S. Environmental Protection Agency [EPA] National Institutes of Environmental Health Sciences [NIEHS] National Toxicology Program [NTP] U.S. Food and Drug Administration [FDA] Tox21 Assay Overview: All-trans Retinoic acid (atRA) is the potent natural metabolite of retinol and plays an important role in normal embryonic development and maintenance of cellular phenotype in adult animals. atRA is the activating ligand for the retinoic acid receptors (RARs) which form heterodimers with retinoid X receptors (RXRs) on the retinoic acid response element (RARE). Through activation of the RAR/RXRs nuclear receptors, atRA regulates the transcription of a large number of protein-coding genes and regulatory RNAs. Intracellular levels of atRA are controlled by the retinol signaling pathway (RSP) that regulates the biosynthesis and catabolism of atRA to maintain physiological levels. Chemicals that interfere with the RSP can cause abnormal intracellular levels of atRA and therefore are potential developmental toxicants. To assess compounds for the potential adverse effect on embryonic development through interfering with retinol signaling, a cell-based RARE luciferase reporter gene assay was used. C3RL4 cell line (OARSA/CFSAN/FDA, Laurel, MD) was used to screen Tox21 10K compound library for identifying inhibitors of the RSP. Also cytotoxicity was assessed by determining the viability of cells based on the quantitation of ATP.
# Tox21 Assay Protocol Summary: C3RL4 cells were seeded at 1,000/well in 4 uL of assay medium into white solid 1,536-well tissue culture plates (Greiner Bio-One North America Inc. Monroe, NC) using a Multidrop Combi (Thermo Scientific, Waltham, MA) dispenser. After incubation at 37 C and 5% CO2 for an overnight, 23 nL of compounds dissolved in DMSO, positive control or DMSO only were transferred by a Pintool station (Kalypsys, San Diego, CA). One ul of 1 uM (final concentration) of Retinol was added right after the compound addition by using a Flying Reagent Dispenser (FRD) (Aurora Discovery, San Diego, CA). After 6 hr incubation at 37 C and 5% CO2, 5 uL of CellTiter-Glo reagent (Promega Corporation, Madison, WI) was added to each assay plate using an FRD. Luminescence was quantified on a ViewLux plate reader (PerkinElmer, Waltham, MA) after 30 min incubation at room temperature.
# Potency is read from the fitted curve at half-maximal effect.
row,SMILES,Potency
1,CN(C)C,inactive
2,O=C1OC2(c3ccccc31)c1cc(I)c(O)c(I)c1Oc1c2cc(I)c(O)c1I,27.4 µM (active)
3,CNC[C@H](O)c1ccc(O)c(O)c1,inactive
4,O=Cc1ccccc1C=O,inactive
5,COC(=O)C(C)Oc1ccc(Oc2ncc(C(F)(F)F)cc2Cl)cc1 (stereo not given),inactive
6,O=C(O)c1ccc(O)cc1,inactive
7,c1ccc2c(c1)ccc1ncccc12,inactive
8,CCCCCCCCCCCCCO,inactive
9,O=S1(=O)CCCO1,inactive
10,C=CN1CCCC1=O,inactive
11,C=CC(=O)OCCCC,inactive
12,CC(C)[N+](C)(CCOC(=O)C1c2ccccc2Oc2ccccc21)C(C)C,inactive
13,CC(=O)Oc1c(C)c(C)c2c(c1C)CC[C@@](C)(CCC[C@H](C)CCC[C@H](C)CCCC(C)C)O2,inactive
14,Oc1c(Cl)ccc(Cl)c1Cl,inactive
15,COCCOCCOCCO,inactive
16,CC(=O)[C@@]1(O)CC[C@H]2[C@@H]3C[C@H](C)C4=CC(=O)C=C[C@]4(C)[C@@]3(F)[C@@H](O)C[C@@]21C,inactive
17,CC1(C)NC(=O)N(c2ccc([N+](=O)[O-])c(C(F)(F)F)c2)C1=O,inactive
18,CCCCCC1C(=O)CCC1CC(=O)OC (stereo not given),inactive
19,CC(C)=CCO,inactive
20,C=CC(C)(O)CCC=C(C)C (stereo not given),inactive

row,SMILES,Potency
1,CC1(C)OC(=O)NC1=O,inactive
2,C=C[C@@]1(C)CC(=O)[C@]2(O)[C@@]3(C)[C@@H](O)CCC(C)(C)[C@@H]3[C@H](O)[C@H](OC(C)=O)[C@@]2(C)O1,inactive
3,CC(=O)Nc1ccc2c(c1)Cc1cc(NC(C)=O)ccc1-2,inactive
4,CCc1cccc2c3c([nH]c12)C(CC)(CC(=O)O)OCC3 (stereo not given),inactive
5,CC(=O)OC(C)C,inactive
6,CC(C)(C)c1cccc(C(C)(C)C)c1O,inactive
7,CC(=O)Oc1ccc(C(c2ccc(OC(C)=O)cc2)c2ccccn2)cc1,inactive
8,COc1cc([C@H]2Oc3cc([C@H]4Oc5cc(O)cc(O)c5C(=O)[C@@H]4O)ccc3O[C@@H]2CO)ccc1O,inactive
9,C=CCCCCCCCCCC,inactive
10,Cc1ccc([N+](=O)[O-])c(C)c1,inactive
11,CC[C@]12CCCN3CCc4c(n(c5ccccc45)[C@@](O)(C(=O)OC)C1)[C@@H]32,inactive
12,Nc1cc(Cl)c(N)c(Cl)c1,inactive
13,Cc1ccc(S(=O)(=O)NCl)cc1,inactive
14,OC[C@@H](O)[C@@H](O[C@@H]1O[C@H](CO)[C@H](O)[C@H](O)[C@H]1O)[C@H](O)[C@@H](O)CO,inactive
15,OCCNCCO,inactive
16,C[C@]12CC[C@@H]3c4ccc(O)cc4CC[C@H]3[C@@H]1CC[C@H]2O,inactive
17,COc1ccc(-c2coc3cc(O)cc(O)c3c2=O)cc1,inactive
18,Nc1ccc2c(O)cc(S(=O)(=O)O)cc2c1,inactive
19,CN(C)CCCN1c2ccccc2Sc2ccc(Cl)cc21,inactive
20,CC/C(=C(/CC)c1ccc(O)cc1)c1ccc(O)cc1,inactive

# Reference: PubChem BioAssay (Tox21)
